Measurements: PubChem BioAssay AID1159580 (chemical genetic matrix, 2015)
About 2,000 (36%) of roughly 5,500 compounds were called active. Another 18% or so got no clear call; they are omitted. No stated cut-off is given here; in the data, active means normalized growth mostly below about 0.91 (no sharp cut-off); inconclusive means no clear call, values can overlap the other calls; inactive means mostly above about 0.92. The list shows a part of the results.

Assay: chemical genetic growth profiling, strain panel (AID 1159580);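 further: tested at 20 µM; growth read once vehicle control cultures reached saturation at 30 °C; 1 = growth at the plate median or of vehicle wells; lower values mean less growth of the strain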
Details: S. cerevisiae deletion strains, growth OD
[1] = locus YAL021C, strain ccr4, hits give low values
[2] = locus YAL026C, strain drs2, hits give low values
[3] = locus YAL030W, strain snc1, hits give low values
[4] = locus YBL061C, strain skt5, hits give low values
[5] = locus YBR009C, strain hhf1, hits give low values
[6] = locus YBR023C, strain chs3, hits give low values
[7] = locus YBR171W, strain sec66, hits give low values
[8] = locus YBR231C, strain swc5, hits give low values
[9] = locus YBR279W, strain paf1, hits give low values
[10] = locus YCL011C, strain gbp2, hits give low values
[11] = locus YCL016C, strain dcc1, hits give low values
[12] = locus YCL061C, strain MRC1, hits give low values
[13] = locus YCL069W, strain vba3, hits give low values
[14] = locus YCR088W, strain abp1, hits give low values
[15] = locus YDL005C, strain med2, hits give low values
[16] = locus YDL040C, strain nat1, hits give low values
[17] = locus YDR001C, strain nth1, hits give low values
[18] = locus YDR069C, strain doa4, hits give low values
[19] = locus YDR137W, strain rgp1, hits give low values
[20] = locus YDR159W, strain sac3, hits give low values
[21] = locus YDR297W, strain sur2, hits give low values
[22] = locus YDR334W, strain swr1, hits give low values
[23] = locus YDR335W, strain msn5, hits give low values
[24] = locus YDR392W, strain spt3, hits give low values
[25] = locus YEL003W, strain gim4, hits give low values
[26] = locus YEL037C, strain rad23, hits give low values
[27] = locus YEL061C, strain CIN8 (second series), hits give low values
[28] = locus YER015W, strain faa2, hits give low values
[29] = locus YER016W, strain bim1, hits give low values
[30] = locus YER111C, strain swi4, hits give low values
[31] = locus YER155C, strain BEM2 (second series), hits give low values
[32] = locus YFR010W, strain ubp6, hits give low values
[33] = locus YGL167C, strain pmr1, hits give low values
[34] = locus YGL173C, strain kem1, hits give low values
[35] = locus YGL227W, strain vid30, hits give low values
[36] = locus YGL240W, strain doc1, hits give low values
[37] = locus YGL253W, strain hxk2, hits give low values
[38] = locus YHR013C, strain ard1, hits give low values
[39] = locus YHR027C, strain rpn1, hits give low values
[40] = locus YHR142W, strain chs7, hits give low values
[41] = locus YJL092W, strain hpr5, hits give low values
[42] = locus YJL095W, strain BCK1 (second series), hits give low values
[43] = locus YJL115W, strain asf1, hits give low values
[44] = locus YJL129C, strain trk1, hits give low values
[45] = locus YJL154C, strain vps35, hits give low values
[46] = locus YJL164C, strain tpk1, hits give low values
[47] = locus YJL166W, strain qcr8, hits give low values
[48] = locus YKL160W, strain elf1, hits give low values
[49] = locus YKR026C, strain gcn3, hits give low values
[50] = locus YKR091W, strain srl3, hits give low values
[51] = locus YLL001W, strain dnm1, hits give low values
[52] = locus YLL026W, hits give low values
[53] = locus YLL041C, strain sdh2, hits give low values
[54] = locus YLR027C, strain aat2, hits give low values
[55] = locus YLR221C, strain rsa3, hits give low values
[56] = locus YLR258W, strain gsy2, hits give low values
[57] = locus YLR262C, strain YPT6 (second series), hits give low values
[58] = locus YLR320W, strain mms22, hits give low values
[59] = locus YLR342W, strain FKS1, hits give low values
[60] = locus YLR357W, strain rsc2, hits give low values
[61] = locus YLR370C, strain arc18, hits give low values
[62] = locus YLR384C, strain iki3, hits give low values
[63] = locus YML120C, strain ndi1, hits give low values
[64] = locus YMR058W, strain fet3, hits give low values
[65] = locus YMR125W, strain sto1, hits give low values
[66] = locus YMR129W, hits give low values
[67] = locus YMR205C, strain PFK2, hits give low values
[68] = locus YMR231W, strain pep5, hits give low values
[69] = locus YNL071W, strain lat1, hits give low values
[70] = locus YNL209W, strain ssb2, hits give low values
[71] = locus YNL248C, strain rpa49, hits give low values
[72] = locus YNL322C, strain KRE1 (second series), hits give low values
[73] = locus YNR049C, strain mso1, hits give low values
[74] = locus YOR001W, strain rrp6, hits give low values
[75] = locus YOR070C, strain gyp1, hits give low values
[76] = locus YOR080W, strain dia2, hits give low values
[77] = locus YOR083W, strain WHI5, hits give low values
[78] = locus YOR106W, strain vam3, hits give low values
[79] = locus YOR265W, strain rbl2, hits give low values
[80] = locus YOR270C, strain vph1, hits give low values
[81] = locus YOR290C, strain snf2, hits give low values
[82] = locus YPL051W, strain arl3, hits give low values
[83] = locus YPL078C, strain atp4, hits give low values
[84] = locus YPL106C, strain sse1, hits give low values
[85] = locus YPL240C, strain hsp82, hits give low values

Measured: normalized growth

C=CC(N)CCC(=O)O (configuration not stated)
inactive: locus YAL013W, strain DEP1, hits give low values 1.02 | [1] 0.971 | [2] 0.984 | [3] 0.985 | locus YAL040C, strain CLN3, hits give low values 1.07 | [4] 0.976 | [5] 0.99 | [6] 0.965 | [7] 0.955 | [8] 0.99 | [9] 0.986 | [10] 0.975 | [11] 0.976 | locus YCL061C, strain MRC1 (second series), hits give low values 1 | [12] 0.973 | [13] 0.98 | [14] 0.986 | [15] 0.977 | [16] 0.984 | [17] 0.975 | [18] 0.992 | [19] 0.94 | locus YDR150W, strain NUM1, hits give low values 1 | [20] 1.01 | locus YDR195W, strain ref2 1 | [21] 0.986 | [22] 0.972 | [23] 0.981 | locus YDR363W, strain ESC2, hits give low values 0.993 | [24] 0.922 | [25] 0.996 | [26] 0.975 | [27] 0.982 | locus YER002W, strain NOP16, hits give low values 0.993 | [28] 0.992 | [29] 0.999 | [30] 0.973 | [31] 0.988 | [32] 0.972 | [33] 0.973 | [34] 0.975 | [35] 0.99 | [36] 0.993 | [37] 0.98 | locus YGR078C, strain PAC10, hits give low values 0.987 | locus YGR229C, strain SMI1, hits give low values 1.03 | [38] 0.973 | [39] 0.972 | [40] 0.94 | [41] 0.983 | [42] 0.987 | [43] 0.972 | [44] 0.977 | [45] 0.974 | [46] 0.979 | [47] 0.971 | locus YJL187C, strain SWE1, hits give low values 0.983 | locus YJR075W, strain HOC1, hits give low values 1.01 | [48] 0.964 | [49] 0.983 | [50] 0.985 | [51] 0.96 | [52] 1 | [53] 0.981 | [54] 0.984 | [55] 0.958 | [56] 0.981 | [57] 0.975 | [58] 0.952 | [59] 0.97 | [60] 0.971 | [61] 0.968 | [62] 0.965 | [63] 0.981 | [64] 0.98 | [65] 0.968 | [66] 0.988 | [67] 0.955 | [68] 0.97 | locus YMR307W, strain GAS1, hits give low values 1.02 | [69] 0.986 | locus YNL128W, strain TEP1, hits give low values 0.972 | locus YNL175C, strain NOP13, hits give low values 0.99 | locus YNL197C, strain WHI3, hits give low values 0.994 | [70] 0.991 | locus YNL224C, strain SQS1, hits give low values 0.991 | [71] 0.968 | [72] 0.967 | [73] 0.994 | [74] 0.996 | [75] 0.998 | [76] 0.974 | locus YOR083W, strain WHI5 (second series), hits give low values 0.991 | [77] 0.967 | [78] 0.961 | [79] 0.98 | [80] 0.939 | [81] 0.945 | [82] 0.973 | locus YPL055C, strain LGE1, hits give low values 1 | [83] 0.961 | [84] 0.971 | [85] 0.986

C[C@H]1COC2=C1C(=O)C(=O)c1c2ccc2c1CCCC2(C)C
inactive: [33] 0.936 | [60] 0.934
active: [1] 0.859 | [2] 0.583 | [3] 0.858 | [4] 0.725 | [5] 0.534 | [6] 0.783 | [7] 0.808 | [8] 0.675 | [9] 0.725 | [10] 0.65 | [11] 0.691 | [12] 0.668 | [13] 0.659 | [14] 0.866 | [15] 0.828 | [16] 0.9 | [17] 0.913 | [18] 0.868 | [19] 0.23 | [20] 0.301 | locus YDR195W, strain ref2 0.823 | [21] 0.75 | [22] 0.729 | [23] 0.658 | [24] 0.0851 | [25] 0.77 | [26] 0.883 | [27] 0.527 | [28] 0.845 | [29] 0.666 | [30] 0.478 | [31] 0.334 | [32] 0.871 | [34] 0.801 | [35] 0.546 | [36] 0.649 | [37] 0.545 | [38] 0.604 | [39] 0.872 | locus YHR030C, strain SLT2, hits give low values 0.139 | locus YHR079C, strain IRE1, hits give low values 0.25 | [40] 0.379 | [41] 0.871 | [42] 0.408 | locus YJL095W, strain BCK1, hits give low values 0.31 | [43] 0.886 | [44] 0.22 | [45] 0.913 | [46] 0.69 | [47] 0.349 | locus YJR066W, strain TOR1, hits give low values 0.701 | [48] 0.462 | [49] 0.853 | [50] 0.893 | [51] 0.819 | [52] 0.843 | [53] 0.901 | [54] 0.662 | locus YLR113W, strain HOG1, hits give low values 0.208 | [55] 0.662 | [56] 0.723 | [57] 0.2 | [58] 0.613 | [59] 0.626 | [61] 0.806 | [62] 0.904 | [63] 0.371 | [64] 0.619 | [65] 0.476 | [66] 0.824 | [67] 0.531 | [68] 0.714 | [69] 0.18 | locus YNL183C, strain NPR1, hits give low values 0.666 | [70] 0.817 | [71] 0.735 | [72] 0.801 | [73] 0.903 | [74] 0.608 | [75] 0.752 | [76] 0.912 | [77] 0.712 | [78] 0.581 | locus YOR231W, strain MKK1, hits give low values 0.213 | [79] 0.895 | [80] 0.543 | [81] 0.775 | [82] 0.549 | [83] 0.453 | [84] 0.537 | [85] 0.761 | locus YPL256C, strain CLN2, hits give low values 0.19
